# Reference: PubChem BioAssay (NCATS)
# Where “and” joins values, the source holds several entries; their conditions need not be identical. Equal entries are not always repeated. Results filed as inconclusive are left out. Where a call stands in place of a potency, no number is given. Calls of active or inactive are those of the source. Calls come from the whole dose curve; as a rule, active = well fitted inhibition curve with a large enough effect in the repeat runs; inconclusive = weak or mixed curves; inactive = no such curve, though single readings can be large or run the other way.
# Target: Cytochrome P450 2C9 (Homo sapiens) (UniProt P11712)
# Sequence (P11712 whole entry, looked up): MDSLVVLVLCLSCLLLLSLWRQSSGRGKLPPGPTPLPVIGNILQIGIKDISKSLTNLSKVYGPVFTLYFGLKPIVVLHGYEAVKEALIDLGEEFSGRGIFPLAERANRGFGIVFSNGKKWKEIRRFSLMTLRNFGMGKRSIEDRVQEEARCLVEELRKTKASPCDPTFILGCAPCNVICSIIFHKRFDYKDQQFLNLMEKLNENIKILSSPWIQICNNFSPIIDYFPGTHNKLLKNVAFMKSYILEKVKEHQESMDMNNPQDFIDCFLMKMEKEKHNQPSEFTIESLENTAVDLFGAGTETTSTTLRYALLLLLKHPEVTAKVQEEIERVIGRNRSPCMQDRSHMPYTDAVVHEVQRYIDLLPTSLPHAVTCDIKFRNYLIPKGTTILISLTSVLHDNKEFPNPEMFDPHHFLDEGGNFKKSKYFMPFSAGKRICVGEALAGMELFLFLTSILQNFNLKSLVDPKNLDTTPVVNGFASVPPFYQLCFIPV
# Test: Cytochrome P450 family 2 subfamily C member 9 (CYP2C9) small molecule antagonists: luciferase biochemical (cell-free) qHTS assay (AID 1645842); note: nearly all actives have a fitted effect of over 55% in size
# Conditions: P450-Glo CYP2C9 enzyme assay, luciferin luminescence; series mostly up to 57.4 µM
# Protocol: National Center for Advancing Translational Sciences [NCATS] Assay Overview: Cytochrome P450 (CYP) enzymes are membrane-bound hemeproteins that play a key role in metabolism of drugs and xenobiotics. Assaying the effect of chemicals on CYP isozymes is useful to minimize the adverse drug reactions and toxicities in drug development process. Chemical compounds were tested for their effect on CYP enzyme activities by using P450-Glo (TM) screening systems (Promega Corporation, Madison, WI). These systems provide a luminescent method containing proluciferin substrates and are converted to luciferin products by CYP isozymes. The luciferin products formed are detected with a luciferin detection reagent, and the amount of light produced is proportional to CYP activity. P450-Glo (TM) CYP2C9 screening system (Catalog. No. V9790) was used to detect the compounds that interfere in CYP2C9 activity.
# Assay Protocol Summary: Two ul of enzyme-substrate mix supplemented with 0.4% Bovine Serum Albumin was dispensed into medium binding white/solid 1536-well plates (Greiner Bio-One North America Inc., Monroe, NC) using a Flying Reagent Dispenser (FRD, Aurora Discovery, San Diego, CA). […] The assay plates were incubated at room temperature for 10 min. Then 2 ul of NADPH regeneration solution was added to each well of the assay plates using an FRD and incubated at 37C for 1 h. The reaction was stopped by adding 4 ul of detection reagent using an FRD and after 20 min incubation at room temperature, the luminescence signal was measured using a ViewLux plate reader (Perkin Elmer, Shelton, CT). Data were expressed as relative luminescence units.
# Potency is the fitted concentration of half-maximal effect.
row,SMILES,Potency
1,Oc1ccc(Cl)cc1Cc1cc(Cl)ccc1O,7.76 µM (active)
2,CCN(CC)CCOc1ccc2c(c1)C(=O)c1cc(OCCN(CC)CC)ccc1-2,inactive
3,CCCCN1C[C@H](O)[C@@H](O)[C@H](O)[C@H]1CO,inactive
4,CC(C)CCCC(C)N (stereo not given),inactive
5,CCCCCCCCCCCCCC(=O)OC(C)C,inactive
6,O=C(NC1CCN(CCc2c[nH]c3ccccc23)CC1)c1ccccc1,inactive
7,CCCCCCCCNC(C)C(O)c1ccc(SC(C)C)cc1 (stereo not given),inactive
8,CCCCC(CC)COC(=O)/C=C/c1ccc(OC)cc1 (stereo not given),9.77 µM (active)
9,C[C@@]12C(=O)OC(=O)[C@]1(C)C1CCC2O1,inactive
10,CC(C)Cn1cnc2c1c(=O)n(C)c(=O)n2C,inactive
11,CCCc1ncc(C[n+]2ccccc2C)c(N)n1,inactive
12,COc1cc(O)c(C(=O)c2ccccc2)cc1S(=O)(=O)O,inactive
13,CCCCOC(=O)CC(CC(=O)OCCCC)(OC(C)=O)C(=O)OCCCC,1.74 µM (active)
14,CNCCCCOc1ccccc1Cc1ccccc1,inactive
15,O=C(CCN1CCN2CCCC2C1)N1c2ccccc2Sc2ccc(Cl)cc21 (stereo not given),inactive
16,COc1ccccc1N1CCN(CCCCNC(=O)c2ccc(-c3ccc(C(C)=O)cc3)cc2)CC1,inactive
17,COc1ccc(CN(CCN(C)C)c2ncccn2)cc1,inactive
18,O=C1c2cccc3c2[C@H](CCC3)CN1[C@@H]1CN2CCC1CC2,inactive
19,CCOC(=O)c1c(N)sc2c1CCN(Cc1ccccc1)C2,8.71 µM (active)
20,C=C[C@H]1CN2CC[C@H]1C[C@H]2[C@H](O)c1ccnc2ccc(OC)cc12,inactive

row,SMILES,Potency
1,CC1(COc2ccc(CC3SC(=O)NC3=O)cc2)CCCCC1 (stereo not given),inactive
2,O=C(Nc1ccccc1)OCC(CN1CCCCC1)OC(=O)Nc1ccccc1 (stereo not given),13.8 µM (active)
3,CC(=O)Nc1ncc([N+](=O)[O-])s1,inactive
4,CC(=O)OCC(=O)[C@H]1CC[C@H]2[C@@H]3CCC4=CC(=O)CC[C@]4(C)[C@H]3CC[C@]12C,4.9 µM (active)
5,CC(C)[C@@H]1CC[C@@H](C)CC1=O,inactive
6,O=C1OC2(c3ccccc31)c1cc(Br)c(O)c(Br)c1Oc1c2cc(Br)c(O)c1Br,12.3 µM (active)
7,OC(C#CCN1CCCC1)(c1ccccc1)c1ccccc1,8.71 µM (active)
8,NC1CCN(c2nc3c(cc2F)c(=O)c(C(=O)O)cn3-c2ccc(F)cc2F)C1 (stereo not given),inactive
9,CC(C)(C)CC(C)(C)c1ccc(O)c(-n2nc3ccccc3n2)c1,10.7 µM (active) and 6.92 µM (active)
10,CCNC(=O)NCc1cccc(Cl)c1,inactive
11,CCCCc1cc2ccccc2c(OCCN(C)C)n1,inactive
12,C=C[C@H]1CN2CC[C@H]1C[C@@H]2[C@@H](O)c1ccnc2ccc(OC)cc12,inactive
13,CC(C)Cc1ccc(CC(=O)O)cc1,inactive
14,CNCCc1ccccn1,inactive
15,CC(C)[N+](C)(C)CC(O)COc1cccc2ccccc12 (stereo not given),inactive
16,Cc1cc(-c2ccccc2)nnc1NCCN1CCOCC1,inactive
17,CCOC(=O)C(C#N)=C(c1ccccc1)c1ccccc1,2.45 µM (active)
18,CCc1nn(CCCN2CCN(c3cccc(Cl)c3)CC2)c(=O)n1CCOc1ccccc1,inactive
19,COc1ccc2c(c1)c1c3n2CCN(C)C3=NCC1,inactive
20,O=C(O)P(=O)(O)O,inactive
